VACV mCherry inh – vaccinia inhibition (mCherry reporter). Vaccinia virus mCherry reporter infection, fluorescence. Potency, µM (highest dose often 36.5 µM), for the others: top-dose activity change, negative = inhibition, actives largely listed as inhibitors. 310,000 compounds, 0.63% hits. AID 720579; calls by dose curve; tested in A549 cells; further: nearly all actives have a fitted effect of over 35% in size
HCV inh – HCV inhibition; Huh7.5.1 HCVcc-Cre infection, luciferase reporter, 44 h; Potency, µM (titrated, usually from 41.8 µM), for inactives: top-dose activity change, negative = inhibition, hits mostly inhibitors; 340,000 compounds, 3.4% hits; active means well fitted inhibition curve with a large enough effect; inconclusive means small, poorly fitted or top-dose-only effect, or another doubt; inactive means no such curve, though single readings can be large or run the other way
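Cells seeded at 1,000/well and cultured 4 h, then compounds added followed by HCVcc-Cre virus (~0.5 moi). After 44 h further culture, luciferase substrate was added, plates held 15 min at room temperature, and luminescence read for 15 sec.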
Marburg entry inh – inhibitors of Marburg virus binding or cell entry | Potency, µM (doses to about 37.8 µM), without a hit: top-dose activity change, negative = inhibition, actives largely listed as inhibitors | Marburg virus pseudotyped entry inhibition, cell reporter | AID 540276 | 300,000 compounds, 1.8% hits; calls by dose curve; tested in HEK293 cells
FMDV inh – antivirals against foot and mouth disease virus | FMDV antiviral cell-based qHTS | Potency, µM (series often up to 57.9 µM), for inactives: top-dose activity change, negative = inhibition, hits mostly inhibitors | 410,000 compounds, 1.2% hits | AID 1159524; calls by dose curve; tested in HEK293T cells; further: read-out not given here; nearly all actives have a fitted effect of over 45% in size
LASV entry inh – inhibitors of Lassa virus binding or cell entry; Lassa virus pseudotype entry inhibition, cell reporter; Potency, µM (titrated, usually from 37.9 µM), for inactives: top-dose activity change, negative = inhibition, actives largely listed as inhibitors; 300,000 compounds, 1.2% hits; calls by dose curve; tested in HEK293 cells; further: nearly all actives have a fitted effect of over 50% in size
VACV Venus inh – inhibitors of vaccinia virus (Venus reporter). AID 720580. 330,000 compounds, 0.46% hits. Potency, µM (doses to about 36.5 µM), for inactives: at the highest dose activity change, negative = inhibition, actives largely listed as inhibitors. Vaccinia virus Venus reporter expression, fluorescence; calls by dose curve; tested in A549 cells; further: nearly all actives have a fitted effect of over 30% in size
The depositor's hits bear a star; i = inactive; ? = inconclusive; . = no result shown; ! = repeats disagree; [ ] = another dose, or the depositor's remark. In the library only some 5.3% were active in any assay of this set; here they are far more common. On the % scale 0 is the no-effect control and ±100 the full control effect; potency means the concentration at half of the fitted maximal effect.

SMILES	VACV mCherry inh	HCV inh	Marburg entry inh	FMDV inh	LASV entry inh	VACV Venus inh
Cc1ccc(S(=O)(=O)c2nc(-c3ccccc3Cl)oc2N(C)C)cc1	-8.3%	20µM*	-27.6%	24.9%	?	?
COc1cc(NC(=O)c2ccco2)ccc1NC(=O)c1ccccc1Cl	.	?	?	12.0%	12.6µM*	-27.6%
COc1cccc(CN(C)C(=O)c2cccc(S(=O)(=O)N3CCN(c4ccc(F)cc4)CC3)c2)c1OC	?	?	2µM*	20µM*	?	-15.4%
O=C(Nc1cccc(C(F)(F)F)c1)c1cc2nc(-c3ccccc3)cc(C(F)(F)F)n2n1	?	.	.	3.5%	12.5%[46.1 µM]	?
CC(=O)Nc1ccc(S(=O)(=O)N(C)c2ccc(OCCOc3ccccc3F)cc2)cc1	-14.3%	10µM*	1.4%	-10.2%	-18.7%	-7.2%
COc1ccccc1/C=C/c1nc2ccccc2s1	14.2%	.	.	.	.	-10.3%
CC1(C)CC[C@]2(C(=O)O)CC[C@@]3(C)C(=CCC4[C@@]5(C)CCC(O)C(C)(C)C5CC[C@@]43C)C2C1 (some centres not stated)	-4.9%	.	.	17.2%	.	-6.8%
c1ccc(-c2nc(-c3ccncc3)no2)cc1	-14.2%	-24.6%	5.7%	38.2%	0.0%	-5.3%
CCN(CC)S(=O)(=O)c1ccc(N2CCOCC2)c(NC(=O)COc2ccc(Cl)cc2)c1	.	10µM*	.	8.4%	.	.
CC(=O)/C(N=Nc1cc2c(c([N+](=O)[O-])c1C)C(C)(C)CC2(C)C)=C(\C)O	-13.5%	?	5.7%	25.1µM*	-3.3%	-14.4%
COc1cccc(-c2nn(C)c3sc(C(=O)N4CCOCC4)cc23)c1	i	-7.1%	.	-20.5%	.	-21.4%
O=C1NC(c2cc3ccccc3nc2Cl)Nc2ccccc21 (configuration not stated)	-14.2%	9.5%	7.3%	?	?	-10.7%
COc1ccccc1Cc1c(-c2ccc(C#N)cc2)nc2c(Cl)cc(C(F)(F)F)cn12	-19.3%	.	.	-15.1%	.	23.2%
CCOC(=O)c1noc2nc(C)n(CC(=O)Nc3cc(Cl)ccc3OC)c(=O)c12	-10.1%	.	.	-13.3%	?	-8.8%[7.34 µM]
COc1ccc(-c2cn3nc(N4CCCC(C(=O)NCc5ccc(Cl)cc5)C4)sc3n2)cc1 (configuration not stated)	?	.	.	-22.7%	?	?
COC(=O)c1ccc(NC(=O)c2nc(SCc3ccccc3F)ncc2Cl)cc1	36.0%	.	.	.	.	-3.6%
C[C@@H](C(=O)NCc1ccccc1)[C@@H]1C[C@@]1(C)[C@@H](NC(=O)OCc1ccccc1)c1ccccc1	?	?	-62.3%	-5.2%	7.31µM*	-29.9%
CC1=C(CC(=O)c2ccc(Cl)cc2)C(=O)c2ccccc2C1=O	.	4.47µM*	5.5%	3.9%	-26.8%	.
Cn1c(=O)c2c(nc(CN3CCC(Cc4ccccc4)CC3)n2CCN2CCOCC2)n(C)c1=O	.	-15.3%	10.6%	0.0%	10.3µM*	.
COC(=O)CC=C[C@@H](C)[C@@H](C=NOC[C@@H](C)[C@H](OCc1ccccc1)C(C)C)NS(=O)(=O)c1ccc(C)cc1	.	.	-14.2%[14.2 µM]	.	-3.7%[14.3 µM]	.
COc1cc(NC(=O)c2c(OC)cccc2OC)ccc1NC(=O)c1cc2ccccc2o1	?	25.1µM*	?	22.6%	-19.7%[46.1 µM]	?
Cc1nn(C)c2c1c(C(F)(F)F)cc(=O)n2Cc1cccc(Br)c1	1.2%	.	.	2.3%	7.8%[46.1 µM]	-1.6%
CC(=O)N1CCN(Cc2nc3cc(NC(=O)c4ccccc4Cl)ccc3n2C)CC1	-13.0%	-19.8%	13.9%[46.1 µM]	-18.7%	.	-5.8%
CC1(C)CC(=O)C=C(c2ccc(F)cc2OCc2ccccc2)C1	-0.5%	20µM*	.	?	.	-19.3%
O=[N+]([O-])c1ccc(N2CCN(CCOc3nonc3-c3ccccc3)CC2)c(Cl)c1	i	6.31µM*	1.9%	.	-6.8%	-13.4%
COc1cc(F)ccc1CN1CCC(C(=O)Nc2ccc(Oc3ccccc3)nc2)CC1	i	10µM*	?	?	?	-21.5%
CCN(CC)C(=O)Cn1cc(/C=C2\C(=O)NC(=O)N(c3ccccc3F)C2=O)c2ccccc21	-2.9%	31.0%	?	25.1µM*	?	-14.7%
CN(C)CCCN(C(=O)CCS(=O)(=O)c1ccccc1)c1nc2cc3c(cc2s1)OCO3	?	?	?	28.2µM*	?	10µM*
CC(C1CC1)N(Cc1ccccc1)C(=S)Nc1ccccc1 (configuration not stated)	-7.3%	-4.5%	-0.7%[46.1 µM]	-4.7%	?	-12.6%
